Several values for one entry are separate records, joined by “and”; a condition that tells them apart may be missing. Equal values may be shown once. For some of these results: Entries with a potency or affinity are not part of this list. Some compounds were tested as several samples or in several runs, with calls that do not always agree. Activity calls are given as the source filed them. Unless noted, no rule for the calls is given here.
Key:
[1] = antimalarial activity against Dd2 strain (AID 2302;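 active = growth inhibition above 50% at the single 2 µM test dose, taken to imply half-maximal potency below 2 µM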;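 also: 0% = DMSO untreated growth and 100% = chloroquine plus artemisinin killed control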); settings: P. falciparum Dd2 in RBCs, LDH growth readout, 72 h; at 2 µM; stronger effect = higher value
[2] = HepG2 cytotoxicity, primary screen, cytotoxicity control for P. falciparum antimalarial project, cell-based, ATP luminescence (AID 2303;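 active = inhibition above 50%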;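 also: 0% = DMSO wells and 100% = digitonin-killed cells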); settings: HepG2 viability, 24-48 h, at 10 µM, stronger effect = higher value
[3] = target: L-lactate dehydrogenase (Plasmodium falciparum (isolate CDC / Honduras)) (UniProt Q27743); assay: PfLDH activity inhibition – cell lysate, 3D7 strain, counter-screen for P. falciparum growth inhibition project (AID 2304);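 also: 0% = vehicle and 100% = reference inhibitor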; settings: P. falciparum 3D7 crude extract, LDH APAD/NBT absorbance; at 2 µM; stronger effect = higher value
Sequence of L-lactate dehydrogenase (Plasmodium falciparum (isolate CDC / Honduras)) (Q27743 whole entry, looked up): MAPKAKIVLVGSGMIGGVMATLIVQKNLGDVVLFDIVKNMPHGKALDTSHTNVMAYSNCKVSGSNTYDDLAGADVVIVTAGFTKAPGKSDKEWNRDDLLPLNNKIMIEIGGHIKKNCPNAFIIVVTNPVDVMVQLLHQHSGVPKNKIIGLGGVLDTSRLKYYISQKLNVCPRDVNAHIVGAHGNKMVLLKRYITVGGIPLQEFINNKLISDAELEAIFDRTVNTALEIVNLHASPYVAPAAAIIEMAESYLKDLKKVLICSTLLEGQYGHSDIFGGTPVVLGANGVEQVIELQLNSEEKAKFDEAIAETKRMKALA

[4] = inhibition of 3D7 malaria parasite growth – strain 3D7 (AID 2306);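 also: 0% = DMSO wells and 100% = chloroquine plus artemisinin control wells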; settings: P. falciparum 3D7 erythrocytic growth, LDH absorbance, 72 h; at 2 µM; stronger effect = higher value
[5] = target: Calcium-dependent protein kinase 1 (Plasmodium falciparum (isolate 3D7)) (UniProt P62344); assay: PfCDPK1 kinase inhibitors, biochemical, TCAMS library (AID 1159585; cut-off not given, nearly all actives have IC50 up to about 0.98 µM;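 also: inhibitors leave more ATP so luminescence rises with inhibition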); settings: recombinant PfCDPK1, Kinase-Glo ATP depletion luminescence
Sequence of Calcium-dependent protein kinase 1 (Plasmodium falciparum (isolate 3D7)) (P62344 whole entry, looked up): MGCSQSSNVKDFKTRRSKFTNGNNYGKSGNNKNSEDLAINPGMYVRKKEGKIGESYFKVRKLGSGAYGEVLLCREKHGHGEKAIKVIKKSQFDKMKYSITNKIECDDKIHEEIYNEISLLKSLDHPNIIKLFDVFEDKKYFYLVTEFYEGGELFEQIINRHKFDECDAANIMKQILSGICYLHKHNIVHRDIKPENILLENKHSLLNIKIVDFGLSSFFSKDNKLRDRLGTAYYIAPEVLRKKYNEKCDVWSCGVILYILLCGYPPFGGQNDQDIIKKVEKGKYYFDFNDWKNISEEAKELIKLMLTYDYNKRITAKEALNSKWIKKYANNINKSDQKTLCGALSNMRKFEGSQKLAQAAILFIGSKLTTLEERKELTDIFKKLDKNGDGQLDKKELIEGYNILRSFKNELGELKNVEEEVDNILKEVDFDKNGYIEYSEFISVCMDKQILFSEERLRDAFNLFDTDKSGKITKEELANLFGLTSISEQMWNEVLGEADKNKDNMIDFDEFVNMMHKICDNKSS

[6] = target: Plasmodium falciparum protein kinase 6 (PK6, PF3D7_1337100) (UniProt Q8IDW1); assay: PfPK6 kinase inhibitors, biochemical, TCAMS library (AID 1159586); settings: recombinant PfPK6, Kinase-Glo ATP depletion luminescence
Sequence of Plasmodium falciparum protein kinase 6 (PK6, PF3D7_1337100) (Q8IDW1 1-305): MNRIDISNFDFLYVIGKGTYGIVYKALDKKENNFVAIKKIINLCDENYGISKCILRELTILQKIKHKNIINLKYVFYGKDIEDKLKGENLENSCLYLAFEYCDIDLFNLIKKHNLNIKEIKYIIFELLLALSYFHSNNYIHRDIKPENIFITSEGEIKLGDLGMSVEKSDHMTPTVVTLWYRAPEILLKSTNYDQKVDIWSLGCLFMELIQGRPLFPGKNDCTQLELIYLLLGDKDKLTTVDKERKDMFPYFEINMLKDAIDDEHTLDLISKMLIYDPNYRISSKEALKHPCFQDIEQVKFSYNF

[7] = target: Protein kinase 7 (PK7), Plasmodium falciparum 3D7 (PF3D7_0213400) (UniProt Q7YTF7); assay: inhibition of Plasmodium PK7 catalytic activity – biochemical, TCAMS antimalarial set, Kinase-Glo luminescence (AID 1159587); settings: recombinant PfPK7, Kinase-Glo ATP depletion luminescence
Sequence of Protein kinase 7 (PK7), Plasmodium falciparum 3D7 (PF3D7_0213400) (Q7YTF7 1-343): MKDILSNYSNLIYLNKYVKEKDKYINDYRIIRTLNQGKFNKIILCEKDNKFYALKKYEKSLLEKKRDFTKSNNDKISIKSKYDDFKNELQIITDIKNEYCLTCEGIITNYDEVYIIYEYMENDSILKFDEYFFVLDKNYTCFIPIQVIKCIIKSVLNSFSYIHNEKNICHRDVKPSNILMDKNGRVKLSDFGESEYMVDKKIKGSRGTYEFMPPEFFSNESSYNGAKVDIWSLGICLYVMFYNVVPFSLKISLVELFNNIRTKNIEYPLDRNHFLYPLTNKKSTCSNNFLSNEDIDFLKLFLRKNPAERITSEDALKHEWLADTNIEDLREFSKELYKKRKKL

[8] = target: Calcium-dependent protein kinase 4 (Plasmodium falciparum (isolate 3D7)) (UniProt Q8IBS5); assay: PfCDPK4 kinase inhibitors, biochemical, TCAMS library (AID 1159588; cut-off not given, nearly all actives have IC50 up to about 0.91 µM); settings: recombinant PfCDPK4, Kinase-Glo ATP depletion luminescence
Sequence of Calcium-dependent protein kinase 4 (Plasmodium falciparum (isolate 3D7)) (Q8IBS5 whole entry, looked up): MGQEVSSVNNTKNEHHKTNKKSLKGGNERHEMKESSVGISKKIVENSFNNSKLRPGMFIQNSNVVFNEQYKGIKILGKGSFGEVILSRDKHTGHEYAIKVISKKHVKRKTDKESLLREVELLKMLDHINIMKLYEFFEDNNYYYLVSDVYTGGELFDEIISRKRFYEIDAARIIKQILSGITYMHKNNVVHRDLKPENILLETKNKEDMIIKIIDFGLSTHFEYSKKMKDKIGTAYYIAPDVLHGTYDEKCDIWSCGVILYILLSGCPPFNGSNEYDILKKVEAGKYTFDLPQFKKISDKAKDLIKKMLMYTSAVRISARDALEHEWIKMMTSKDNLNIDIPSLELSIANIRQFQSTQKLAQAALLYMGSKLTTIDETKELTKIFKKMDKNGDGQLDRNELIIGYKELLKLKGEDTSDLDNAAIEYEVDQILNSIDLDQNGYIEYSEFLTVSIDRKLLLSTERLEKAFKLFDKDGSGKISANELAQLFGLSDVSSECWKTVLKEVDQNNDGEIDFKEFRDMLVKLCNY

SMILES | growth inhibition [1] | inhibition [2] | inhibition [3] | growth inhibition [4] | outcome [5] | outcome [6] | outcome [7] | outcome [8]
COc1nc(N)ncc1C(=O)NC1CN2CCC1CC2 (centres undefined) | 0% (inactive) | 26% (inactive) | -1% (inactive) | 92% (active) | inactive | inactive | inactive | inactive
Cc1cc(N)nc2cc(CNCCc3ccccc3Br)ccc12 | 93% (active) | 47% (inactive) | 0% (inactive) | 101% (active) | inactive | inactive | inactive | inactive
CCN1CCC(N2CCC(n3c(C)nc4cc(C(F)(F)F)ccc43)CC2)CC1 | 16% (inactive) | 6% (inactive) | 1% (inactive) | 93% (active) | inactive | inactive | inactive | inactive
CN1CC[C@H](N(Cc2ccccc2F)c2ccc(C#N)c(Cl)c2)C1 | 68% (active) | 18% (inactive) | -6% (inactive) | 88% (active) | inactive | inactive | inactive | inactive
CCCCCOc1ccc(CC(C)NCC(O)c2cccc(Cl)c2)cc1 (centres undefined) | 99% (active) | 0% (inactive) | 2% (inactive) | 101% (active) | inactive | inactive | inactive | inactive
O=C(NC1CCC(CN2CCC(c3c[nH]c4ccccc34)CC2)CC1)c1ccc(-c2cc(C(F)(F)F)ccc2Cl)o1 (centres undefined) | 34% (inactive) | 5% (inactive) | 3% (inactive) | 102% (active) | inactive | inactive | inactive | inactive
COc1cccc(CCNC(C)Cc2ccc(OCCCCOc3ccccc3)cc2)c1 (centres undefined) | 90% (active) | 100% (active) | 5% (inactive) | 97% (active) | inactive | inactive | inactive | inactive
COc1cccc(CN2CCC(CCOC(c3ccccc3)c3ccc(Cl)cc3)CC2)c1O (centres undefined) | 100% (active) | 22% (inactive) | -2% (inactive) | 99% (active) | inactive | inactive | inactive | inactive
CCCCCc1cc(O)c2c(c1)OC(C)(C)c1ccncc1-2 | 57% (active) | -5% (inactive) | -1% (inactive) | 99% (active) | inactive | inactive | inactive | inactive
NC(=NCCCCCCN=C(N)/N=C(\N)c1ccc(Cl)cc1)/N=C(\N)c1ccc(Cl)cc1 | 99% (active) | 10% (inactive) | -9% (inactive) | 98% (active) | inactive | inactive | inactive | inactive
O=C(CSc1ccc(Cl)cc1)NC1CCC(CN2CCC(c3c[nH]c4ccccc34)CC2)CC1 (centres undefined) | 21% (inactive) | 41% (inactive) | -3% (inactive) | 95% (active) | inactive | inactive | inactive | inactive
O=C(C=Cc1cccc(Cl)c1Cl)NC1CCC(CN2CCC(c3c[nH]c4ccccc34)CC2)CC1 (centres undefined) | 78% (active) and 5% (inactive) | 40% (inactive) and 33% (inactive) | 6% (inactive) and -5% (inactive) | 102% (active) and 83% (active) | inactive | inactive | inactive | inactive
CCCc1ccc2c(c1O)CCC(N(CCC)CCC)C2 (centres undefined) | 23% (inactive) | -3% (inactive) | 3% (inactive) | 90% (active) | inactive | inactive | inactive | inactive
CSc1nccc(-c2ccc(S(=O)(=O)NC3CCC(CN4CCC(c5c[nH]c6ccccc56)CC4)CC3)s2)n1 (centres undefined) | 67% (active) and 33% (inactive) | 36% (inactive) and 61% (active) | -1% (inactive) and 4% (inactive) | 101% (active) | inactive | inactive | inactive | inactive
NCC(=O)c1cc2c(cc1N)OCCO2 | 42% (inactive) | 64% (active) | 0% (inactive) | 89% (active) | inactive | inactive | inactive | inactive
CC[C@H]1CN2CCc3cc(OC)c(OC)cc3[C@@H]2C[C@@H]1C[C@H]1NCCc2c1cc(OC)c(O)c2Cl | 101% (active) | 51% (active) | 2% (inactive) | 100% (active) | inactive | inactive | inactive | inactive
CC[C@H]1CN2CC[C@@H]1C[C@H]2[C@H](O)c1cc(N2CCC(C)CC2)nc2ccc(OC)cc12 | 98% (active) | 16% (inactive) | 1% (inactive) | 99% (active) | inactive | inactive | inactive | inactive
Cc1[nH]c2ccc(O)cc2c1C1CCN(CC2CCC(NC(=O)/C=C/c3ccc(Cl)c(Cl)c3)CC2)CC1 (centres undefined) | 95% (active) | 19% (inactive) | 3% (inactive) | 102% (active) | inactive | inactive | inactive | inactive
O=C(NC1CCC(CN2CCC(c3c[nH]c4ccccc34)CC2)CC1)C1(O)c2ccccc2-c2ccccc21 (centres undefined) | 46% (inactive) | 22% (inactive) | -4% (inactive) | 85% (active) | inactive | inactive | inactive | inactive
CC[C@H]1CN2CC[C@@H]1C[C@H]2[C@H](O)c1cc(-c2ccc(F)cc2)nc2ccc(O)cc12 | 99% (active) | 25% (inactive) | -2% (inactive) | 99% (active) | inactive | inactive | inactive | inactive
O=C(C=Cc1ccc(F)c(Br)c1)N1CCC(CN2CCC(c3c[nH]c4ccccc34)CC2)CC1 | 9% (inactive) | 39% (inactive) | -3% (inactive) | 100% (active) | inactive | inactive | inactive | inactive
OC1(c2ccc(Cl)c(C(F)(F)F)c2)CCN(CCOC2c3ccccc3CSc3ccc(Cl)cc32)CC1 (centres undefined) | 58% (active) | 3% (inactive) | 6% (inactive) | 95% (active) | inactive | inactive | inactive | inactive
CC(Cc1ccc(OCCCCOc2ccccc2)cc1)NCCc1ccccc1Cl (centres undefined) | 58% (active) | 100% (active) | 1% (inactive) | 97% (active) | inactive | inactive | inactive | inactive
